# The list is not random: actives were taken first. Their share in the collection is about 7.5%.
# NPC1 prom act = NPC1 promoter activation; AID 485313; Huh7 NPC1 promoter luciferase reporter, 24 h; 2.4% of 320,000 active; Potency, µM (highest dose often 9.22 µM), inactives show top-dose activation, most hits filed as activators; further: % of control where 0% means no effect; nearly all actives have a fitted effect of over 60% in size
#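 In 1536-well qHTS, Huh7 cells harboring an NPC1 promoter–luciferase construct received compound for 24 h; activation was quantified by luminescence following luciferase reagent addition.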
# FLuc counter = inhibits or activates purified firefly luciferase, miR-21 counter-screen; P08659; purified FLuc, Km substrates, luminescence inhibition; Potency, µM (highest dose often 57.5 µM), for the others: top-dose activity change, negative = inhibition, usual class: inhibitors; 6.9% of 360,000 active;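 further: plate controls were vehicle for no effect and reference inhibitor for full effect; nearly all actives have a fitted effect of over 55% in size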
# Target sequence (P08659 whole entry, looked up): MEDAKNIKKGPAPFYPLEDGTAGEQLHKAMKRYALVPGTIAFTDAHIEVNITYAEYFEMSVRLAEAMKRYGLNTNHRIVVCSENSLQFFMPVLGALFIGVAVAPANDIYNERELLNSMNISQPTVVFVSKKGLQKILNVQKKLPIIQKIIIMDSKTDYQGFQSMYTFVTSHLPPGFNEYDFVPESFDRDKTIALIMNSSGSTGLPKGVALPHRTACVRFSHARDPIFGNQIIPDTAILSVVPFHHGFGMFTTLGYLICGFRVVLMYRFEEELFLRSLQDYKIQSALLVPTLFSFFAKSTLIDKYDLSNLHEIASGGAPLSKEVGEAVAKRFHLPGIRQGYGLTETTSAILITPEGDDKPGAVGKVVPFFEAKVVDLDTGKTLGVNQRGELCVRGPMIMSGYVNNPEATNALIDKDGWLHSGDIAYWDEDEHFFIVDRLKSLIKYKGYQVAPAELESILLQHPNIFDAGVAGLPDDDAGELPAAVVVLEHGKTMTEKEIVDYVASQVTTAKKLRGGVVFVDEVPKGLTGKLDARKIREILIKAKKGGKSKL
#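 Purified P. pyralis luciferase, 10 nM final, with Km-level 10 uM D-luciferin and 10 uM ATP in 50 mM Tris acetate pH 7.5, 10 mM Mg acetate, 0.01% Tween-20, 0.05% BSA; 6-point qHTS titration about 60 µM downward; luminescence read.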
# SMN2 splice up = SMN2 splice variant enhancement; HEK293 SMN2-luciferase splicing reporter, luminescence, 30-36 h; Potency, µM (series often up to 46.1 µM), inactives show at the top dose activity change, positive = activation, most hits filed as activators; 2.8% of 210,000 active; further: % of control where 0% means no effect; nearly all actives have a fitted effect of over 55% in size
#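 HEK293 cells carry an SMN2 […]–luciferase reporter in which exon 7 inclusion puts luciferase in frame. Cells were plated 10-12 h before compound addition, then incubated 30-36 h at 37C. ONE-Glo luminescence was read; sodium butyrate at 4.5 mM final served as control.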
# KinaseGlo FLuc = counter-screen: inhibitors of Kinase-Glo firefly luciferase | Q27757 | Kinase-Glo luciferase, ATP luminescence, 8 min | Potency, µM (top dose mostly 38.3 µM), inactives show at the top dose activity change, negative = inhibition, usual class: inhibitors | 0.28% of 200,000 active | AID 1379; further: on the % scale 0 is the no-effect control and ±100 the full control effect; nearly all actives have a fitted effect of over 60% in size
#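 Luminescence was the read-out, taken after 8-minute incubation at ambient temperature. Luciferase turned over luciferin with 10 uM ATP in imidazole pH 7.2 buffer containing KCl, MgCl2, Tween 20 and BSA.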
# ELG1 genotox = induces genotoxicity in HEK293T cells with luciferase-tagged ELG1. HEK293T ELG1-luciferase reporter, luminescence, 16 h. Potency, µM (highest dose often 46 µM), for inactives: top-dose activity change, positive = activation, actives largely listed as activators. 1.3% of 330,000 active. AID 504466; further: % of control where 0% means no effect; nearly all actives have a fitted effect of over 60% in size
#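 Genotoxicity was scored as increased ELG1-luciferase reporter signal, measured by ONE-Glo luminescence (30 min, room temperature). Compound or vehicle exposure of the HEK293T reporter cells lasted 16 hr at 37°C.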
# Rab9 prom act = activators of Rab9 promoter | Huh7 Rab9 promoter-luciferase reporter, luminescence, 24 h | Potency, µM (series often up to 9.22 µM), without a hit: at the top dose activation, negative = inhibition, hits mostly activators | 2.8% of 320,000 active | AID 485297; further: % of control where 0% means no effect; nearly all actives have a fitted effect of over 60% in size
#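 Luciferase signal after 10 min detection reagent at ambient indicates Rab9 promoter upregulation; stably transfected Huh7 cells were treated 24 h with compound in DMSO at 37 °C, 5% CO2.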
# * hit, by the source's call; u = inconclusive; x = not tested or not shown; [ ] = dose if it differs, or a comment. The call rests on the fitted dose curve; in most records, active means well fitted curve in the direction sought with a large enough effect; inconclusive means small, poorly fitted or top-dose-only effect, or another doubt; inactive means no such curve, though single readings can be large; an effect the other way counts as inactive or inconclusive. Potency means the concentration at half of the fitted maximal effect.
SMILES,NPC1 prom act,FLuc counter,SMN2 splice up,KinaseGlo FLuc,ELG1 genotox,Rab9 prom act
O=C1CCCc2cc(S(=O)(=O)N3CCCC(C(=O)NCc4ccc(Cl)cc4)C3)ccc2N1 (stereo unspecified),x,3.8%,x,x,x,x
COc1ccc2nc(NC(=O)CSc3nnnn3C3CCCCC3)sc2c1,x,u,-8.4%,-0.7%,x,x
Cc1ccc2c(=O)cc(C(=O)Nc3nc4ccc(Cl)cc4s3)oc2c1C,x,-19.3%,-3.5%,x,x,x
COc1ccccc1N(CC(=O)NCCSc1ccccc1)S(=O)(=O)c1ccc(C)cc1,x,-3.0%,-43.0%,x,x,x
COc1ccc(/C=N/N=C/c2ccc(OC)c(O)c2)cc1O,-0.6%,23.9µM*,0.4%,-4.2%,-1.3%,2.8%
O=C(NC(=O)c1ccccc1)C1=C(N2CCCC2)COC1=O,2.24µM*,u,x,x,u,1.26µM*
CC(/C=N/NC(=O)c1cc(-c2ccncc2)nc2ccccc12)=C\c1ccco1,-7.0%,-14.9%,-18.0%,-2.3%,1.8%,-9.3%
Cc1nn(-c2ccccc2)c(N)c1Sc1cccc([N+](=O)[O-])c1,-2.4%,-2.3%,-32.3%,-2.3%,-1.4%,-5.4%
CCOC(=O)Cc1ccc(NC(=O)NC(C)c2c(-n3cccc3)sc(C)c2C)cc1 (stereo unspecified),x,-0.1%,1.2%,x,x,x
COc1ccc(Nc2nc3ccccc3nc2NS(=O)(=O)c2ccc(NC(C)=O)cc2)cc1,2.6%,15.1µM*,x,x,9.9%,-3.3%
Cc1ccc(/C=C/C(=O)NC2=NCCS2)cc1,u,1.35µM*,0.501µM*,-3.4%,2.91µM*,0.501µM*
S=c1[nH]c(-c2ccccc2)cn1/N=C/c1cccs1,1.41µM*,-14.7%,x,x,-0.6%,u
COc1ccc(-c2noc(CSc3nnc(-c4ccccc4)n3C)n2)cc1,2.1%,21.3µM*,-5.0%,-2.9%,5.1%,2.8%
COc1cc(Cl)c(C)cc1NC(=O)CSc1cc(-c2ccccc2)nc(C)n1,x,3.2%,x,x,x,x
CCCCNc1nc(C)nc2c1nc(-c1ccccc1)n2CC(C)(C)CN(C)C,x,x,-5.1%,-2.3%,x,x
Cc1ccc(-c2csc(=S)[nH]2)cc1,3.16µM*,u,x,x,u,u
COc1ccc(CNC(=O)c2oc3ccc(S(=O)(=O)N4CCOCC4)cc3c2C)cc1,29.0%,2.3%,x,x,-25.5%,-7.6%
O=C(CSc1nnc(-c2ccco2)o1)c1ccccc1,u,u,5.6%,-3.2%,7.7%,u
Cc1cccc(-n2ncc3c(NCc4cccs4)ncnc32)c1,3.55µM*,9.53µM*,10µM*,-5.0%,u,u
Cc1nc(SCC(=O)c2ccc(Cl)s2)c2oc3ccccc3c2n1,u,9.53µM*,12.3%,4.3%,-0.4%,u
O=C(N/N=C/c1cccc([N+](=O)[O-])c1)c1cc(-c2ccccc2)nc2ccccc12,-2.8%,2.0%,-2.5%[1.84 µM],-5.5%,4.7%,0.5%
CC1CCN(C(=O)CSc2nnc(-c3cccs3)o2)CC1,13.3%,-14.0%,x,x,20.0%,21.1%
Nc1ccc(-c2nc3ccc(-c4nc5ccccc5o4)cc3[nH]2)cc1,29.2%,u,3.9%,0.4%,2.4%,25.8%
O=c1cc(COc2ccc(Cl)c(Cl)c2)nc2sccn12,u,-3.7%,x,x,12.6%,3.16µM*
CCOC(=O)c1c(-c2ccccc2)oc2cc(Br)c(OCc3ccccc3)cc12,x,-3.0%,-5.2%,x,x,x
SMILES,NPC1 prom act,FLuc counter,SMN2 splice up,KinaseGlo FLuc,ELG1 genotox,Rab9 prom act
Cc1ccc2c(c1)C(=O)C(=O)N2CCOc1ccccc1,-5.6%,13.5µM*,-19.0%,2.8%,u,-3.1%
CCc1ccccc1NC(=O)C1CCCN(c2cnccn2)C1 (stereo unspecified),x,-2.9%,-8.2%,x,x,x
Cc1cccc(-c2cc(C(=O)N3CCCc4ccccc43)c3ccccc3n2)c1,-0.1%,12µM*,x,x,0.9%,2.5%
Cc1cc(/C=C2/C(=N)N3C(=NC2=O)SN=C3S(C)(=O)=O)c(C)n1-c1ccc(F)cc1,29.5%,1.51µM*,u,13.5%,u,13.8%
C[C@@H]1C(=O)OC2C[C@@]34[C@H]5C[C@@H](C(C)(C)C)[C@@]36C(O)C(=O)O[C@H]6O[C@@]4(C(=O)O5)[C@]21O (stereo partly specified),x,x,x,0.5%[39.9 µM],x,x
COc1ccc(OC)c(C2CC(=O)Nc3ccc4ccccc4c32)c1 (stereo unspecified),x,-12.5%,1.3%,x,x,x
O=C(O)/C=C/C(O)c1ccc(Cl)cc1 (stereo unspecified),3.9%[46.1 µM],26.9µM*,-7.7%,-4.9%,-3.6%,4.4%[46.1 µM]
Cc1cc(OCC(=O)Nc2ccncc2)cc(C)c1Br,0.4%,-2.5%,-6.0%,-5.7%,-7.2%,0.1%
Cc1cc(C)n(-c2nc3cc(Cl)c(Cl)cc3nc2Nc2ccc(F)cc2C)n1,x,-0.6%,3.6%,x,x,x
Oc1ccccc1OCc1nc2ccccc2s1,13.0%,5.36µM*,31.6µM*,-15.0%,8.2µM*,29.4%
O=S(=O)(CCc1ccccc1)c1nnnn1C1CCCCC1,x,x,15.3%,-1.0%,x,x
COCCOC(=O)C1=C(C)N=C2SCCC(=O)N2C1c1ccc(OCc2ccccc2)c(OC)c1 (stereo unspecified),x,-1.1%,-9.3%,x,x,x
CC1Cc2cc(S(=O)(=O)CCC(=O)NCc3ccccc3Cl)ccc2N1C(=O)C1CC1 (stereo unspecified),x,-1.2%,x,x,x,x
COc1ccc(C(=O)Nc2ccc3c(c2)OCCO3)cc1[N+](=O)[O-],18.3%,10.7µM*,21.6%,1.8%,14.2%,u
C/C(=N/NC(=O)c1ccc(Cl)cc1Cl)c1cccnc1,1.7%,u,x,x,0.6%,15.8%
COc1ccc(Cn2c(SCc3ccc(C(=O)NCCc4ccccc4)cc3)nc3cccnc32)cc1,x,-16.4%,-8.2%,x,x,x
COc1ccc2nc(NC(=O)CSc3nc(SC)ns3)sc2c1,20.3%,u,u,-1.5%,13.6%,u
Nc1ccccc1SCC(=O)N1CCc2ccccc21,u,16.9µM*,67.5%,-2.1%,u,u
COc1ccc(-c2noc(-c3ccc(NC4CCCC4)c([N+](=O)[O-])c3)n2)cc1OC,x,13.5µM*,x,x,x,x
COc1ccccc1CNc1ncnc2onc(-c3ccc(Cl)cc3)c12,x,-2.1%,-0.5%,x,x,x
CCOc1ccc(OCc2ccc(C(=O)NCc3cccnc3)o2)cc1,19.7%,-8.2%,-31.6%,-1.8%,0.7%,19.6%
CCc1ccccc1NC(=O)C(CCSC)NS(=O)(=O)c1ccc2c(c1)oc(=O)n2C (stereo unspecified),x,-1.2%,8.1%,x,x,x
Cc1ccc(-c2cc(C(=O)NNC(=O)c3csc(N4CCOCC4)n3)c3ccccc3n2)cc1,1.8%,13.5µM*,x,x,-6.6%,13.1%
